# Screens: PubChem, Buhrlage Lab, Dana-Farber Cancer Institute and Novartis Institutes for BioMedical Research (Cambridge, Mass)
# A selection: hits, their analogues and other compounds. The true share with any hit is near 14%.
# USP10 block – inhibitors of human USP10 deubiquitinase | Ubiquitin carboxyl-terminal hydrolase 10 (Homo sapiens), Q14694 | purified USP10, Ub-rhodamine fluorescence, 60 min | inhibition, % at 20 µM | hit rate 1.1% among 47,000
# USP28 block – inhibitors of human USP28 deubiquitinase. purified USP28, Ub-rhodamine cleavage fluorescence, 30 min. inhibition, % at 25 µM. hit rate 3% among 47,000
# USP30 block – inhibitors of human USP30 deubiquitinase. Ubiquitin carboxyl-terminal hydrolase 30 (Homo sapiens), Q70CQ3. purified USP30, Ub-rhodamine cleavage fluorescence. inhibition, % at 25 µM. hit rate 5.3% among 47,000
# USP17 block – inhibitors of human USP17 deubiquitinase | Ubiquitin carboxyl-terminal hydrolase 17-like protein 5 (Homo sapiens), A8MUK1 | hit rate 6.5% among 47,000 | purified USP17, Ub-rhodamine cleavage fluorescence, 3 h | inhibition, % at 50 µM
# Target sequence (A8MUK1 whole entry, looked up): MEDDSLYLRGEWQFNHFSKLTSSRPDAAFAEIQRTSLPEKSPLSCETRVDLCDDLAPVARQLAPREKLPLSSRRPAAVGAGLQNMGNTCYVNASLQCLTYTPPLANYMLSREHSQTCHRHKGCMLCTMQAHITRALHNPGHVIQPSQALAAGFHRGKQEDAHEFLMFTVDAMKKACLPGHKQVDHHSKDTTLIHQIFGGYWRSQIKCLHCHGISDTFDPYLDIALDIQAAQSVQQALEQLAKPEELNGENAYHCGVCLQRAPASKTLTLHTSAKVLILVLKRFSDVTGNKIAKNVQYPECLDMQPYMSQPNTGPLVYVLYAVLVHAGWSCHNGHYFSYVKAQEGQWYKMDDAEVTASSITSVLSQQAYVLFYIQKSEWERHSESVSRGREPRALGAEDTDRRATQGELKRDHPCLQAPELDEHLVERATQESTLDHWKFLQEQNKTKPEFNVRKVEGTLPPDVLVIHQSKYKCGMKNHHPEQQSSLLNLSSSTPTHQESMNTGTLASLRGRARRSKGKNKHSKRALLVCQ
# USP8 inh – inhibitors of human USP8 deubiquitinase. purified USP8, Ub-rhodamine cleavage fluorescence, 30 min. inhibition, % at 20 µM. hit rate 4.2% among 47,000
# * marks the source's active call; other numbers are inactive results; i = inactive; / = not tested or not shown. Rule as the data show it: active = inhibition above about 30%; inactive = the rest.
SMILES,USP10 block,USP28 block,USP30 block,USP17 block,USP8 inh
Nc1ccc([N+](=O)[O-])cc1NC(=O)CSc1ccc2ccccc2c1,8,2,-23,-15,41*
COc1cccc(CC(=O)Nc2cc(F)c3nc(N4CCOCC4)ccc3c2)c1,-4,36*,-96,58*,72*
Cn1c(=O)[nH]c(=O)c2c1nc(N1CCN(C(c3ccccc3)c3ccccc3)CC1)n2CCSc1ncccn1,6,12,30*,1,0
CC(=O)c1c(O)c2ccccc2n(C2CCCCC2)c1=O,-8,-32,-115,-47,49*
Cc1cc(=O)[nH]c(Nc2cccc(Cl)c2)n1,8,/,/,-6,9
COc1ccc(C)cc1NC(=O)CN1C(=O)C2CCCC2=Nc2ccccc21 (centres undefined),25,22,77*,82*,42*
CCOc1cccc(-c2noc(-c3nn(-c4ccccc4)ccc3=O)n2)c1,24,70*,93*,52*,93*
C=C1CCC[C@]2(C)C[C@H]3OC(=O)[C@H](CNCCc4ccccc4OC)C3CC12 (some centres undefined),6,11,47*,7,3
Cc1nc2cc(N3CC(C(=O)Nc4ccc(F)cc4C)CC3=O)ccc2o1 (centres undefined),0,16,76*,63*,22
CCOC(=O)[C@@H](O)[C@@H](C(=O)OCC)c1nc2c(OCc3ccccc3)nc(N)nc2n(C)c1=O,-1,10,19,1,19
O=C(Cn1cc(C(=O)C(F)(F)F)c2cc(Br)ccc21)N1CCc2ccccc21,36*,-8,-3,40*,2
CN(Cc1nn(C)c(Cl)c1Cl)C(=O)c1cc(C2CC2)nc2c1cnn2C,0,-5,-10,-9,-20
O=c1c2ccccc2nc2c(-c3nc(-c4cccc(C(F)(F)F)c4)no3)cccn12,-6,-228,i,-148,-219
NCCNC(=O)c1cnc2n1CC(c1cccc(C(F)(F)F)c1)CC2 (centres undefined),0,-5,0,-42,-6
Cc1ccc(CNC(=O)CN2C(=O)c3ccccc3C2c2c(-c3ccccc3)[nH]c3ccccc23)o1 (centres undefined),-10,4,-15,37*,23
Cc1ccc2c(CNCCC3=CCCCC3)c(C(=O)O)n(C)c2c1,72*,-2,-4,-4,-8
COc1ccc(Cl)cc1NC(=O)c1nc(-c2cn(-c3ccccc3)nn2)no1,32*,10,14,16,99*
Cc1cc2nc(N3CCOCC3)n(CC(=O)Nc3cccc(F)c3)c(=O)c2n1C,0,-1,13,38*,19
Cc1ccc(CC(=O)N2CCCC(c3[nH]nc4nccnc34)C2)cc1 (centres undefined),0,0,10,7,12
Cc1ccc(CNC(=O)Cn2c(-c3ccccc3)nc(C)cc2=O)cc1,0,0,4,-3,16
O=C(Nc1cccc(Cl)c1)N1CCN(c2cc(C(F)(F)F)ccn2)CC1,5,-1,26,59*,3
O=C(CCCc1nnc2c(=O)n(-c3cccc(F)c3)ccn12)NCc1ccc(Cl)cc1,17,-10,-38,35*,19
Cc1cccc(CC(=O)NCC(c2ccc3c(c2)CCCN3C)N2CCCC2)c1 (centres undefined),-6,-173,i,-139,-60
Cc1ccc(NC(=O)CC(c2cccc(F)c2)n2cccc2)cc1F (centres undefined),10,12,23,28,9
Cc1ccc(NC(=O)CSc2nnc(-c3cccnc3)o2)cc1F,-1,16,22,14,5
SMILES,USP10 block,USP28 block,USP30 block,USP17 block,USP8 inh
COc1cccc(NC(=O)C2CCC(CNS(=O)(=O)c3ccc4c(c3)C(C)(C)C(=O)N4C)CC2)c1 (centres undefined),3,76*,0,0,-8
CCOc1ccccc1NC(=O)CN1C(=O)c2cccc3cccc1c23,26,-6,6,-9,68*
Cc1cc(NC2CC3(CCN(C(=O)/C=C/c4ccccc4)C3)C2)ncn1 (centres undefined),3,19,25,1,1
O=C(Cn1cc(-c2nc(C3CC3)no2)ccc1=O)Nc1ccccc1,10,0,-19,49*,3
Cc1nc(Nc2ccc(NC(=O)c3ccco3)cc2)cc(N2CCOCC2)n1,-2,-8,-17,-12,-27
C=C1C=C(CCC(=O)O)C(=O)OC1/C=C/C=C/C (centres undefined),95*,99*,80*,101*,98*
O=c1c2cc(F)ccc2ncn1C1CCN(S(=O)(=O)c2ccccc2)CC1,2,-1,0,1,6
CCN1CCN(C(=O)c2cccc(N3CC(O)=C(c4nc5ccccc5s4)C3=N)c2)CC1,-10,-14,-40,1,-25
Cc1ccc(C)c(Nc2cc(C)nc3nc(-c4ccco4)nn23)c1,-4,14,-15,58*,22
COc1ccc(CCNS(=O)(=O)c2ccc(F)c(C(=O)Nc3ccc(Cl)cc3C(F)(F)F)c2)cc1OC,10,7,61*,71*,23
Cc1cc(C)cc(NC(=O)Cc2nnc3c(-c4nc(C5CC5)no4)cccn23)c1,0,-41,-279,-34,2
